3T3 cytotox: Cytotoxic Profiling in NIH 3T3 Cell Line of Diverse Libraries Using Quantitative High-Throughput Screening; NIH 3T3 viability, CellTiter-Glo ATP luminescence, 48-72 h; Potency, µM (highest dose often 96.7 µM), for the others: top-dose activity change, negative = cytotoxicity, actives largely listed as inhibitors; 4.3% of 94,000 active; also: nearly all actives have a fitted effect of over 55% in size
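Mouse fibroblast NIH 3T3 cells, 400 per well, received compound via pintool and were incubated for 48 or 72 hr prior to CellTiter-Glo ATP luminescence measurement.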
HEK cytotox: Cytotoxic Profiling in HEK 293 Cell Line of Diverse Libraries Using Quantitative High-Throughput Screening; HEK 293 viability, ATP luminescence (CellTiter-Glo), 48-72 h; Potency, µM (doses to about 115 µM), for the others: top-dose activity change, negative = cytotoxicity, hits mostly inhibitors; 6.6% of 94,000 active; also: nearly all actives have a fitted effect of over 60% in size
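HEK 293 cells seeded at 250 cells/well were exposed to compound for 48 or 72 hr at 37 degree Celsius. Viability taken as ATP content by CellTiter-Glo luminescence.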
hNpr1 antagonist: Natriuretic polypeptide receptor (hNpr1) antagonism - Primary qHTS | Atrial natriuretic peptide receptor 1 (Homo sapiens), P16066 | HEK293 hNpr1 GloSensor cGMP, ANP-stimulated luminescence | Potency, µM (highest dose often 46.3 µM), without a hit: at the top dose activity change, negative = inhibition, hits mostly inhibitors | 1.6% of 76,000 active; calls by dose curve; also: nearly all actives have a fitted effect of over 60% in size
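HEK293 cells stably expressing human Npr1 and cGMP GloSensor pGS-40F, loaded 2 h with 2% GloSensor reagent, given compound 30 min at room temperature. Luminescence read before and 20 min after 0.1 nM hNppA.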
FLuc inh: Firefly luciferase inhibition profiling of diverse chemical library using quantitative high-throughput screening. Potency, µM (titrated, usually from 115 µM), hits mostly inhibitors. 2.5% of 76,000 active. purified P. pyralis luciferase, luminescence, biochemical. Luciferin 4-monooxygenase (Photinus pyralis), P08659; also: nearly all actives have a fitted effect of over 65% in size
Target sequence (P08659 whole entry, looked up): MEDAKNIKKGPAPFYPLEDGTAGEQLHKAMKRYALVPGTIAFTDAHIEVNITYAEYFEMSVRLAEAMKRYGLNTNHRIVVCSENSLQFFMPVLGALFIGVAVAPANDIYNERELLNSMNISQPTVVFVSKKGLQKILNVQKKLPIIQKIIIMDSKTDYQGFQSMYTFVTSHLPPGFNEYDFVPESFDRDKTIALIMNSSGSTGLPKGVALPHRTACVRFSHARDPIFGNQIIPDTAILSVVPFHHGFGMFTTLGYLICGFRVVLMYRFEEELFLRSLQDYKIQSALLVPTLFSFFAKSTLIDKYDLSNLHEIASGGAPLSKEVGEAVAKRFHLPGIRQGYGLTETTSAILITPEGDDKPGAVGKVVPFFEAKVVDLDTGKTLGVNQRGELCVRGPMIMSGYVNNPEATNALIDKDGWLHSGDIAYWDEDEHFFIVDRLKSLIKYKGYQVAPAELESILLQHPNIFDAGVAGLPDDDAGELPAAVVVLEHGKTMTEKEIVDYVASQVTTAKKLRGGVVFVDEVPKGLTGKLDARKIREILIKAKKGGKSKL
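FLuc 10nM, D-luciferin 10uM, ATP 10uM, Mg acetate 10mM, Tris acetate pH 7.5, Tween/BSA; cpd qHTS; enzyme added last; CCD luminescence.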
GPT2 inhibitor: Primary qHTS assay for inhibitors of Glutamate pyruvate transaminase 2 (GPT2). Recombinant GPT2, coupled pyruvate oxidase/HRP Amplex Red fluorescence. AID 1671188, 2021. Alanine aminotransferase 2 (Homo sapiens), Q8TD30. Potency, µM (doses to about 57.7 µM), without a hit: top-dose activity change, negative = inhibition, hits mostly inhibitors. 0.25% of 100,000 active; also: nearly all actives have a fitted effect of over 60% in size
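Fluorescence read-out: pyruvate from GPT2 turnover coupled to pyruvate oxidase, HRP and Amplex Red (0.2mM ThPP, 0.2U/mL PO and HRP, 50uM Amplex final). Substrates 250uM a-KG, 2mM L-alanine; enzyme 10ng/uL; 30 min RT.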
The depositor's hits bear a star; i = inactive; ? = inconclusive; . = no result given; ! = not confirmed by another sample; [ ] = another dose, or the depositor's remark. Shown are actives, neighbours in structure and some others; about 10% of the full set was active somewhere. Unless noted, calls follow the shape of the dose curve; as a rule, active = well fitted curve in the direction sought with a large enough effect; inconclusive = small, poorly fitted or top-dose-only effect, or another doubt; inactive = no such curve, though single readings can be large; an effect the other way counts as inactive or inconclusive. % is scaled to controls: 0 for no effect and ±100 for the full control effect; potency is read from the fitted curve at half-maximal effect.

SMILES | 3T3 cytotox | HEK cytotox | hNpr1 antagonist | FLuc inh | GPT2 inhibitor
Cc1ccccc1-c1ccc2n(c1=O)C[C@H]1C[C@@H]2CN(Cc2cccs2)C1 | ? | 71µM* | ? | i | -1%[88.5 µM]
COc1cc2c(cc1OCc1ccccc1)N(C(=O)c1cc3ccccc3[nH]1)CC21CCN(C)CC1 | 22µM* | 20µM* | -1% | i | -3%
COc1ccc2c(C)c(C(=O)N3CCC(C#N)(c4ccccc4)CC3)oc2c1 | ? | ? | -18% | i | -18%
O=C(NC1CCCCC1)N1C[C@@H]2C[C@H](C1)c1c(-c3cccs3)ccc(=O)n1C2 | ? | -6%[172 µM] | 8%[70.6 µM] | i | 3%[88.5 µM]
CCOC(=O)[C@H]1CN(C(=O)OCc2ccccc2)[C@]2(C)C(=O)N(CC3CC3)c3ccccc3[C@H]12 | ? | 35µM* | . | . | 5%[27.3 µM]
COc1ccc2c(c[n+](C)c3c4cc5c(cc4ccc23)OCO5)c1OC | . | . | . | . | 10µM*!
CCCNC(=O)OC[C@H]1C[C@@H]2CCN1C[C@@H]2c1cc(-c2ccc3ccccc3c2)nn1C | 32µM* | 63µM* | -10%[70.6 µM] | i | 2%[88.5 µM]
Cc1nc(-c2ccc(N(C)C)cc2)cc([C@H]2CN3CC[C@H]2C[C@@H]3CNC(=O)c2ccco2)n1 | ? | ? | -3% | ? | 0%
CC(C)NC(=O)NC[C@H]1C[C@@H]2CCN1C[C@@H]2c1cc(-c2ccc3ccccc3c2)nn1C | 28µM* | 22µM* | 2%[70.6 µM] | i | 1%[88.5 µM]
Cn1nc(C2CCCC2)cc1[C@H]1CN2CC[C@H]1C[C@@H]2CNS(=O)(=O)c1ccccc1 | 112µM* | 100µM* | 0%[70.6 µM] | i | -6%[88.5 µM]
O=C(Cc1cccc(F)c1)N1[C@H]2CC[C@@H]1c1cnc(-c3ccc(F)cc3)nc1C2 | ? | ? | -29% | i | i
Cc1ccc(-c2ccccc2CN2CCN(C(=O)Cc3ccccn3)CC2)cc1Cl | 25µM* | ? | . | . | -14%
Cc1nc(-c2ccc(F)cc2)cc([C@H]2CN3CC[C@H]2C[C@@H]3CNC(=O)c2ccco2)n1 | 100µM* | ? | 8%[70.6 µM] | i | -6%[88.5 µM]
O=C(c1ccccc1)N1C[C@@H]2C[C@H](C1)c1ccc(-c3ccc(Cl)cc3)c(=O)n1C2 | 63µM* | ? | -15%[70.6 µM] | i | i
C[C@H]1CN(CC[C@H](O)C2CCCCC2)CC[C@@]1(C)c1cccc(O)c1 | . | . | . | . | i
O=C(Cn1c(=O)oc2ccccc21)N1[C@H]2CC[C@@H]1c1cnc(-c3ccc(F)cc3)nc1C2 | -22% | ? | -12% | i | i
O=C(CCc1nc2ccccc2[nH]1)N1[C@H]2CC[C@@H]1c1cnc(-c3ccc(F)cc3)nc1C2 | -13% | -28% | -2% | i | -7%
CN1CCN(C(=O)Cc2c[nH]c3ncc(-c4ccccc4Oc4ccccc4)cc23)CC1 | ? | 79µM* | ? | i | -1%[88.5 µM]
O=C(NC[C@H]1C[C@@H]2CCN1C[C@@H]2CN1CCN(c2ccc(F)cc2)CC1)Nc1cccc(F)c1 | 22µM* | 28µM* | -19% | i | -3%
COc1ccc(-c2cc([C@H]3CN4CC[C@H]3C[C@@H]4CNC(=O)C(C)(C)C)nc(C)n2)cc1OC | ? | -32% | -3% | i | -16%
CC(=O)c1ccc(NC(=O)NC[C@H]2C[C@@H]3CCN2C[C@@H]3CN2CCN(c3ncccn3)CC2)cc1 | ? | -13% | 5% | i | -8%
Cn1nc(C2CCCC2)cc1[C@H]1CN2CC[C@H]1C[C@@H]2CNC(=O)Nc1ccccc1 | ? | 100µM* | 6%[70.6 µM] | i | -4%[88.5 µM]
CC(C)OC(=O)c1ccnc2cc(C(OCCN3CCCCC3)c3ccccc3Cl)sc12 (centres undefined) | . | . | . | . | i
C=C[C@H]1CN2CC[C@H]1C[C@@H]2CNC(=O)Nc1cc(OC)cc(OC)c1 | ? | -5%[172 µM] | 0%[70.6 µM] | i | 4%[88.5 µM]
COc1cc2c(cc1OCc1ccccc1)N(C(=O)c1c[nH]c3ccccc13)CC21CCN(C)CC1 | 20µM* | 22µM* | -4% | i | ?
SMILES | 3T3 cytotox | HEK cytotox | hNpr1 antagonist | FLuc inh | GPT2 inhibitor
COc1ccc(NC(=O)NC[C@H]2C[C@@H]3CCN2C[C@@H]3CN2CCN(c3ccccc3OC)CC2)cc1 | ? | 89µM* | -18% | i | -3%
O=C(COc1ccccc1)N1[C@H]2CC[C@@H]1c1cnc(-c3ccc(F)cc3)nc1C2 | ? | ? | ? | i | i
CCOC(=O)[C@H]1CN(C(=O)c2ccc(OC)cc2)[C@]2(C)C(=O)N(CC3CC3)c3ccccc3[C@H]12 | ? | ? | . | . | -3%[27.3 µM]
CC(C)(C)c1ccc(-c2cn(C[C@H]3CC4CCN3C[C@@H]4C(=O)Nc3ccccc3)nn2)cc1 (some centres undefined) | 28µM* | 28µM* | 1% | ? | -11%
Cc1nc(-c2ccccc2)cc([C@H]2CN3CC[C@H]2C[C@@H]3CNC(=O)c2cccs2)n1 | ? | 71µM* | -3%[70.6 µM] | i | -1%[88.5 µM]
Fc1cnccc1CN1CC[C@@H]2CN(Cc3ccccc3)[C@@H]2C1 | -14% | -24% | . | . | -8%
O=C(N[C@@H](COc1ccc2[nH]c(=O)[nH]c2c1)c1ccccc1)c1cccn(Cc2ccc(F)c(F)c2)c1=O | . | . | . | . | -7%
CC[C@H]1C[C@@H]2CC[C@@H](O2)[C@@H](C)C(=O)O[C@H](CC)C[C@H]2CC[C@H](O2)[C@H](C)C(=O)O[C@@H](C)C[C@@H]2CC[C@@H](O2)[C@@H](C)C(=O)O[C@H](CC)C[C@H]2CC[C@H](O2)[C@H](C)C(=O)O1 | . | . | . | . | i
Cc1noc(C)c1S(=O)(=O)N1[C@H]2CC[C@@H]1c1cnc(-c3ccc(F)cc3)nc1C2 | ? | 45µM* | ? | i | i
COc1cc2c(cc1OCc1ccccc1)N([S+](=O)([O-])c1cccc3cccnc13)CC21CCN(C)CC1 | 18µM* | 25µM* | -16% | i | -6%
COc1cc2c(cc1OCc1ccccc1)NC(=O)C21CCN(c2ccnc(C)n2)CC1 | ? | 28µM* | ? | ? | 4%[88.5 µM]
COc1cc2c(cc1OCc1ccccc1)NC(=O)C21CCN(Cc2ccccc2)CC1 | 32µM* | 32µM* | -25%[70.6 µM] | i | 1%[88.5 µM]
O=S(=O)(NC[C@H]1C[C@@H]2CCN1C[C@@H]2CN1CCc2ccccc21)c1ccccc1 | 56µM* | 56µM* | -14%[70.6 µM] | i | ?
CN(C)c1ccc(C(=O)NC[C@H]2C[C@@H]3CCN2C[C@@H]3CN2CCOCC2)cc1 | i | 2%[172 µM] | 1%[70.6 µM] | i | i
